# Results published in PubChem BioAssay AID624256 (NMMLSC, 2012).
# The whole screen tested about 360,000 compounds, of which about 3,700 (1%) were called active. Roughly 2% stayed inconclusive and do not appear here.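 The calls were made as follows: active = normalized GFP-positive differentiation at or above the plate's own cutoff, the solvent-only control mean plus 3 SD; inconclusive = no clear call, values can overlap the other calls; inactive = the rest.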 Only a selection was taken, and actives are over-represented in it overall.
# Assay: induction of myeloid progenitor differentiation, primary screen, cell-based, flow cytometry, MLPCN library (AID 624256);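 as to GFP+ MAC1+ double positive: cells exposed to compound for four days before flow analysis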;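 as to normalized GFP-positive differentiation: cells exposed to compound for four days before flow analysis; 0% = DMSO wells and 100% = fulvestrant positive control at 5 µM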
# Conditions: ER-HoxA9 myeloid progenitors, lysozyme-GFP differentiation, at 10 µM; GFP+ MAC1+ double positive: measured here: differentiation confirmed by MAC1 staining, stronger effect = higher value; normalized GFP-positive differentiation: stronger effect = higher value
Structure (SMILES),GFP+ MAC1+ double positive [%],outcome,normalized GFP-positive differentiation
Cc1c(C(=O)NCC2CC2)sc(=O)n1Cc1cccc(F)c1,4.3,inactive,–
COc1ccccc1C(=O)OCC(=O)Nc1cccc(S(=O)(=O)NC2=NCCCCC2)c1,1.4,inactive,–
Cc1noc(C)c1COC(=O)c1cc2ccccc2cc1O,1.2,inactive,–
COc1ccccc1CNC(=O)C1CCN(S(C)(=O)=O)CC1,0.7,inactive,–
Cc1ccc(-n2nc3cc(C)c(NC(=O)c4cccnc4)cc3n2)cc1,5.5,–,15.8% (active)
Cc1cc2c(cc1C)N1C(=O)c3cc4ccccc4cc3NC(=O)C1C(=O)N2 (configuration not stated),1.5,inactive,–
CCOC(=O)C1C(C)C(C(C)(C)C)N(S(=O)(=O)c2ccc(C)cc2)C1c1ccccc1 (configuration not stated),2.4,inactive,–
Cc1ccc2nc(-c3ccccc3)c(CC3CCCCC3)n2c1,0.3,inactive,–
COc1c(C(=O)N2CCCC2)ccc2ccccc12,0.8,inactive,–
O=C(Nc1ccc2sc3ccccc3c(=O)c2c1)c1ccccc1Cl,0.3,–,12.5% (active)
CNC[C@H]1OCc2cnnn2CCCC(=O)N([C@H](C)CO)C[C@@H]1C,0.8,inactive,–
Cc1ccc(S(=O)(=O)c2nc(NCCCn3ccnc3)sc2Cl)cc1,0.5,inactive,–
O=C(NCc1ccc(F)cc1)c1cc(C2CCCCN2C(=O)C2CCCCC2)on1 (configuration not stated),1.3,inactive,–
CN(Cc1ccccn1)Cc1nc(-c2ccc(Cl)cc2)no1,0.5,–,34.3% (active)
CCN(CC)C(=O)CSC(Nc1cccc(F)c1)=C(C#N)C#N,2.2,–,143% (active)
CCCS(=O)(=O)NC(=O)C1(C)CCCN(C(=O)c2cc(C)on2)C1 (configuration not stated),0.6,inactive,–
Cc1cc(=O)oc(C)c1C(=O)Nc1cnc2ccccc2c1,1,–,6.77% (active)
CCCCNC(=O)c1nc(C2CCN(S(=O)(=O)c3ccc(F)c(F)c3)CC2)oc1-c1cccc(C(F)(F)F)c1,0.6,inactive,–
Cc1cc(O)c(C2(O)C(=O)Nc3ccccc32)cc1C (configuration not stated),0.4,inactive,–
Cc1ccc(Cc2c(-c3ccc(Cl)cc3)nc3c4ccccc4ccn23)cc1,0.4,inactive,–
CC(C)OC(=O)c1ccc(NCc2cc(O)ccc2O)cc1Cl,7.3,–,354% (active)

Structure (SMILES),GFP+ MAC1+ double positive [%],outcome,normalized GFP-positive differentiation
CCOc1ccc(CCNC(=O)Nc2ccccc2)cc1OCC,0.6,inactive,–
Cc1ccc(CSCC(=O)N(C)CC(=O)Nc2cccc(F)c2)cc1,1.2,inactive,–
CC(C)n1cnc2c(NCc3ccccc3)cc(OCC3CCN(C)CC3)cc21,8.3,–,28.4% (active)
Cc1cc(C)cc(NC(=O)CCN2C(=O)c3ccccc3C2=O)c1,0.5,inactive,–
N#C/C(=C\c1ccc(N2CCOCC2)o1)C(=O)N1CCOCC1,0.4,inactive,–
CCC1CCCCN1C(=O)CSc1nc(C)cc(C)n1 (configuration not stated),1.8,inactive,–
O=c1[nH][nH]c2c1[C@H](c1ccc(Cl)cc1)O[C@H](CCc1ccccc1)C2,0.6,inactive,–
Cc1cccc(C)c1NC(=O)C(c1cccc2ccccc12)n1c(=O)c(-c2ccco2)nc2ccccc21 (configuration not stated),3.2,inactive,–
Cc1ccc(NC(=O)c2ccc(S(=O)(=O)NCC3CCCO3)cc2)cc1C (configuration not stated),0.8,inactive,–
O=C(Nc1cccc(NC(=O)c2ccccc2[N+](=O)[O-])c1)c1ccccc1Cl,0.4,inactive,–
O=C(C[C@H]1CC[C@H]2[C@@H](COC[C@H](O)CN2C(=O)c2ccccn2)O1)N1CCN(c2ccccc2)CC1,2.6,inactive,–
Nc1nc(NCC2CCCO2)nc(Nc2ccccc2F)c1[N+](=O)[O-] (configuration not stated),0.2,inactive,–
COC(=O)c1ccc2nc(-c3ccc(OC)c(OC)c3)c(Cc3ccccc3)n2c1,0.7,inactive,–
CCN1C(=O)[C@@H]2[C@@H]3CN(S(=O)(=O)c4ccccc4C)[C@@H](c4ccc(Cl)cc4)[C@@H]3C(=O)C[C@@H]2C1=O,0.5,inactive,–
Nc1ccc(C(=O)N2CCN(S(=O)(=O)c3ccc(Cl)cc3)CC2)cc1[N+](=O)[O-],0.1,inactive,–
COc1ccc(S(=O)(=O)N2CCOCC2)cc1C(=O)NC1CCCCC1,0.6,inactive,–
O=c1c(-c2ccc(Cl)cc2)[n+]([O-])c2ccccc2n1OCc1nc2ccccc2[nH]1,0.7,inactive,–
COc1ccc(S(=O)(=O)N[C@@H]2C=C[C@@H](CC(=O)N3CCc4ccccc4C3)O[C@@H]2CO)cc1,1.9,inactive,–
Cc1ccc(NC(=O)C(C)OC(=O)Cc2c[nH]c3ccccc23)cc1S(=O)(=O)N1CCOCC1 (configuration not stated),1,–,9.47% (active)
OC[C@@H]1CN(Cc2ccncc2)C[C@H](n2cnc3c(N4CCN(c5ccccc5)CC4)ncnc32)O1,1.1,inactive,–
